Our source for the inhibition values is PubChem BioAssay AID1986 (Sanford-Burnham Center for Chemical Genomics, 2009).

Several values for one entry are separate records, joined by “and”; a condition that tells them apart may be missing. Equal entries are not always repeated. About 890 (0.31%) of roughly 290,000 compounds were called active. No stated cut-off is given here; in the data, active means inhibition mostly above about 52% (no sharp cut-off); inactive means mostly below about 76%. Many of the other results were omitted from the sample, so actives are more common in it than they were.

The test can be described thus: cell-free HIV fusion peptide-binding blockers – biochemical, uHTS, fluorescence dequenching, primary screen (AID 1986). As to conditions: 30 min, stronger effect = higher value.
Setting [1] is: measured here: repeat confirmation average inhibition, at 18.6 µM.

Consider `O=C(COC(=O)CCc1ccc(S(=O)(=O)N2CCOCC2)cc1)NC(=O)NC1CCCCC1`, for which, under “at 20 µM”, the inhibition (usually the drop in the measured response relative to a control, in per cent) was 0.6% (inactive).

Regarding `O=C(O)C(Cc1ccccc1)N1C(=O)CCC1=O` (stereo unspecified), the inhibition (at 20 µM) was -1.2% (inactive).

Consider `COc1ccc(-c2cc(C(F)(F)F)c(C#N)c(SCC(=O)O)n2)cc1`, for which the inhibition (at 20 µM) was 2.9% (inactive).

For `COC(=O)c1cnn(-c2ccc(F)cc2F)c1/C=N/NC(N)=S`, under “at 20 µM”, the inhibition is -1.1% (inactive).

As for `Cc1ccc(OCC(=O)N/N=C\c2ccc(C)o2)c(C)c1`, the inhibition (at 20 µM) was 0.1% (inactive).

Take `Cc1cc(/C=C2\NC(=S)N(C)C2=O)ccc1N1CCCC1`: the inhibition (at 20 µM) is 143% (inactive).

With `Cc1ccc(OCCNS(=O)(=O)c2cccs2)cc1`, the inhibition (at 20 µM) was -0.8% (inactive).

Regarding `CCC1(CC)Cc2ccccc2C(=C(C#N)C#N)N1`, the inhibition (at 20 µM) is 0.7% (inactive).

For the compound `CCOC(=O)c1nc(S(C)(=O)=O)ncc1N1CCOCC1`, the inhibition (at 20 µM) was -2.9% (inactive).

Consider `CCN1CCc2c(sc(NC(=S)NC(=O)c3ccccc3)c2C#N)C1`, for which the inhibition (at 20 µM) was 26.3% (inactive).

In the case of `N#Cc1c(N)sc(=S)c2c1CCN(Cc1ccccc1)C2`, the inhibition (at 20 µM) was 86.2% (active).

For `CC1CCCN(Cc2c(O)ccc3c2O/C(=C\c2ccco2)C3=O)C1` (stereo unspecified), under “at 20 µM”, the inhibition was 35.5% (inactive).

As to `CCOC(=O)Cn1c(=O)n(Cc2ccc(C)cc2)c(=O)c2cccnc21`, for the setting “at 20 µM”, the inhibition is 1.3% (inactive).

For `CN(CCc1ccccn1)C1CCCN(S(=O)(=O)c2ccc(F)c(Cl)c2)C1` (stereo unspecified), the inhibition (at 20 µM) is -0.2% (inactive).

`CCOC(=O)c1cc(-c2ccc(/C=C3/C(=O)NC(=O)C(C#N)=C3C)o2)ccc1Cl`: under “at 20 µM”, the inhibition is 65.1% (active).

With `CC1=CC(=C(C#N)C#N)c2ccccc2N1C`, the inhibition (at 20 µM) was 146% (inactive).

For the compound `O=C(NN1C(=O)/C(=C/C=C/c2ccccc2)SC1=S)c1ccncc1`, for the setting “at 20 µM”, the inhibition is 16.6% (inactive).

Take `COC(=O)c1ccc(OCC2c3cc(OC)c(OC)cc3CCN2C(=O)c2ccco2)cc1` (stereo unspecified): under “at 20 µM”, the inhibition is -1.1% (inactive).

Take `Cc1cccc(NC(=O)CC2Nc3cccc4cccc(c34)NC2=O)c1` (stereo unspecified): under “at 20 µM”, the inhibition is -5.8% (inactive).

As to `CN1C(=O)/C(=C\c2ccc(N(C)C)cc2)OC1=S`, the inhibition (at 20 µM) is 78.5% (active) and the inhibition under setting [1] was 83.9%.

For the compound `CC(C)(C)c1ccc(OC(=O)N2CCOCC2)cc1`, the inhibition (at 20 µM) was 1.1% (inactive).

As for `CC(C)(C)c1ccc(/C=C2\Oc3c(ccc(O)c3CN3CCN(CCO)CC3)C2=O)cc1`, the inhibition (at 20 µM) was 17.8% (inactive).

Take `CC(/C=C1\SC(=S)N(CC(=O)O)C1=O)=C\c1ccccc1`: under “at 20 µM”, the inhibition is 35.8% (inactive).

Regarding `Cc1ccc2nc(/C(C#N)=C/c3ccc(-c4ccccc4C(=O)O)o3)[nH]c2c1`, the inhibition (at 20 µM) is 94.3% (active) and the inhibition under setting [1] was 63.8%.

Regarding `COC(=O)c1c(NC(=O)C2COc3ccccc3O2)sc2c1CCN(Cc1ccccc1)C2` (stereo unspecified), the inhibition (at 20 µM) was 3.6% (inactive).

In the case of `COc1ccccc1CNc1ccccc1F`, the inhibition (at 20 µM) was -1.2% (inactive).

As to `CN1CCC2(CC1)C1CN(C)CC=C1C(C#N)=C(N)C2(C#N)C#N` (stereo unspecified), the inhibition (at 20 µM) is 51.5% (active) and 103% (active); the inhibition under setting [1] came out at 50.3%.

Take `CCCCCn1c(=O)[nH]c2cc(C(=O)NCCN3CCCCC3C)ccc2c1=O` (stereo unspecified): the inhibition (at 20 µM) was 0.7% (inactive).

With `Cc1c(Br)c(O)c(Br)c(O)c1/C=N/n1c(-c2ccccc2)n[nH]c1=S`, the inhibition (at 20 µM) was 62.9% (inactive) and the inhibition under setting [1] turned out to be 47.6%.

For `COc1ccc(N2CC(O)=C(c3n(C)c4ccccc4[n+]3C)C2=N)cc1`, the inhibition (at 20 µM) was 1.6% (inactive).

For `N#C/C(=C/c1ccc(N2CCCCC2)o1)C(=O)NCCc1c[nH]c2ccccc12`, the inhibition (at 20 µM) is 11.8% (inactive).

Consider `CCSC1=N/C(=C\C=C2/Oc3ccccc3N2CC)C(=O)S1`, for which the inhibition was 109% (active) (at 20 µM) and 63% under setting [1].

For `Cc1ccc(/C=C(\C#N)C(=O)NC(C)C)o1`, the inhibition (at 20 µM) is 1.4% (inactive).

`CCOC(=O)c1ccc(N2C(=O)c3n[nH]c(-c4ccco4)c3C2c2cccc([N+](=O)[O-])c2)cc1` (stereo unspecified): where the note is “at 20 µM”, the inhibition was 14.6% (inactive).

With `CCc1nnc(NS(=O)(=O)c2ccc(NC(=S)NC(=O)/C=C/c3ccc([N+](=O)[O-])cc3)cc2)s1`, the inhibition (at 20 µM) was 25.6% (inactive).

On to `COC(=O)c1cc(S(=O)(=O)NCCc2ccc(Cl)cc2)c[nH]1`, for which the inhibition (at 20 µM) is 1.3% (inactive).

Take `COc1ccc(OC)c(C(=O)c2c(C)oc3cc([N+](=O)[O-])c(O)c([N+](=O)[O-])c23)c1`: the inhibition (at 20 µM) was -0.7% (inactive).

Turning to `O=C(Nc1ccn(Cc2ccccc2F)n1)c1ccc(COc2ccc(Br)cc2)cc1`, for the setting “at 20 µM”, the inhibition is -0.1% (inactive).

For the compound `C=CCOC(=O)CCC(=O)Nc1cc(OC)nc(OC)n1`, the inhibition (at 20 µM) was -0.6% (inactive).

With `CCOCCCNC(=O)/C(C#N)=C/c1ccc(C)o1`, the inhibition (at 20 µM) is -0.3% (inactive).

As to `COC/C=C/C1=CC2=CC(=O)C(C)(OC(=O)C3CCCC3)C(=O)C2=CO1` (stereo unspecified), the inhibition (at 20 µM) was 35.3% (inactive).

Regarding `COc1ccccc1C(=O)NNC(=O)c1cccc(C)c1`, the inhibition (at 20 µM) is 0.2% (inactive).

With `CCn1cc(C(=O)N2CCCC2)c(=O)c2cc(S(=O)(=O)N3CC(C)CC(C)C3)ccc21` (stereo unspecified), where the note is “at 20 µM”, the inhibition is 1.1% (inactive).

With `COc1ccc(S(=O)(=O)Nc2cccc(S(=O)(=O)N3CCCCCC3)c2)cc1`, where the note is “at 20 µM”, the inhibition was 2.5% (inactive).

For the compound `O=Cc1ccc2noc(-c3ccc(F)cc3)c2c1`, the inhibition is 75.6% (active) (at 20 µM) and 79.8% under setting [1].
